Laboratory results from PubChem BioAssay (EPA / NIEHS).
Values joined by “and” are separate entries in the source; they are usually repeats but may differ in a detail not shown here. Identical values can stand only once. Results filed as inconclusive are left out. Active and inactive are the calls of the source. The calls were made as follows: active = hit-call score of the fitted dose curve at least 0.9, where 1 is the maximum; inconclusive = response in the unintended direction; inactive = score below 0.9.

target: human Fibroblast Growth Factor Receptor 1 (FGFR1), FGFR1 (gene 2260) (UniProt P11362); assay: NVS_ENZ_hFGFR1: NovaScreen (NVS) Enzymatic Assay for human Fibroblast Growth Factor Receptor 1 (FGFR1) (AID 2283159);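 as to AC50: hits lower the signal so potencies describe inhibitors of the kinase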
Protocol: NVS_ENZ_hFGFR1 is a biochemical, single-readout assay that uses extracted gene-proteins in a cell-free assay. Measurements were taken 1 hour after chemical dosing in a 384-well plate.NVS_ENZ_hFGFR1 is one of one assay component(s) measured or calculated from the NVS_ENZ_hFGFR1 assay. It is designed to make measurements of enzyme activity, a form of enzyme reporter, as detected with fluorescence intensity signals by Fluorescence and electrophoretic mobility shift technology.Data from the assay component NVS_ENZ_hFGFR1 was analyzed into 1 assay endpoint. This assay endpoint, NVS_ENZ_hFGFR1, was analyzed in the positive analysis fitting direction relative to DMSO as the negative control and baseline of activity. Using a type of enzyme reporter, loss-of-signal activity can be used to understand changes in the enzymatic activity as they relate to the gene FGFR1. Furthermore, this assay endpoint can be referred to as a primary readout, because this assay has produced multiple assay endpoints where this one serves a enzymatic activity function. To generalize the intended target to other relatable targets, this assay endpoint is annotated to the kinase intended target family, where the subfamily is receptor tyrosine kinase.
Binding assays used specific radioligands (tritiated, iodinated) with non-radioactive competitive displacement ligands in agonist or antagonist protocols (as indicated) and various reference compounds and inhibitors to titrate specific binding to receptors and transporters. Most enzyme assays (CYPs, kinases, phosphatases, proteases, HDACs) used recombinant protein and specific substrates (fluorescence mostly, some colorimetric and radioactive) and inhibitors, followed by a biochemical separation of substrate and product. All assays for the biochemical HTS were initially run in duplicate at a single concentration (10 uM for CYP450 assays and 25 uM for all others). […] Each assay was run with positive and negative controls, and concurrent controls on every plate. The follow-up (secondary) screen tested active chemical-pairs in concentration series, as well as a few additional assays not tested in the primary screen, some selected negative inactives, and several cases re-run in the concentration series for confirmatory purposes.

human Fibroblast Growth Factor Receptor 1 (FGFR1), FGFR1 (gene 2260), sequence (P11362 whole entry, looked up): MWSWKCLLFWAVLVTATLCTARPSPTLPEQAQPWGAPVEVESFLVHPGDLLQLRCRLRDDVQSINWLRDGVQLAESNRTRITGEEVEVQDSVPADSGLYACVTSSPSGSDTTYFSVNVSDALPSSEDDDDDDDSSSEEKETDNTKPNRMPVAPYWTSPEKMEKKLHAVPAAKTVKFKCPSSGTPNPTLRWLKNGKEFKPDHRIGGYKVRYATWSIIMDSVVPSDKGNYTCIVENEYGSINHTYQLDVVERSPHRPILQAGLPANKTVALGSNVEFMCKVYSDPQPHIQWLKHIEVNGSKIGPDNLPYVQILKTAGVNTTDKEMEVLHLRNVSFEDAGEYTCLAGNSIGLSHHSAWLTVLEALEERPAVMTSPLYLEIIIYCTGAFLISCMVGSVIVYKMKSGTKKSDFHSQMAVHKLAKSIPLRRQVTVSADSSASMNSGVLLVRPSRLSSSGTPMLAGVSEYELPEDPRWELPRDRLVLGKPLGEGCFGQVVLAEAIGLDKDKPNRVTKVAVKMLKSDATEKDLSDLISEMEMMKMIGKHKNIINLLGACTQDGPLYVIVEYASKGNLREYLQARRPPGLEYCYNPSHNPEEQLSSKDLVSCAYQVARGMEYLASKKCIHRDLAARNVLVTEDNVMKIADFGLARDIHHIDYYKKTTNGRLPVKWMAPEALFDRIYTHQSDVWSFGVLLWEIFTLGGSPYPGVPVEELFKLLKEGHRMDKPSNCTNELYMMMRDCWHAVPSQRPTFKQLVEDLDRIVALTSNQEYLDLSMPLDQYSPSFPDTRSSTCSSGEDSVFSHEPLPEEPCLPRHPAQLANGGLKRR

| Compound | outcome | AC50 |
| --- | --- | --- |
| Cc1ncc([C@@H](CCCCCCc2ccc3c(n2)NCCC3)CC(=O)O)cn1 | inactive | – |
| Clc1cc(Cl)c2c(c1)N=C1CCCCCN1C2 | inactive | – |
| CCOc1ccc2c(c1)C(C)=CC(C)(C)N2 | inactive | – |
| S=C([S-])NCCNC(=S)[S-].[Mn+2] | – | 19.1 µM (active) |
| Cc1oc(-c2ccccc2)nc1CCOc1cccc2c1ccn2CCC(=O)O | inactive | – |
| CCN(CC)CCOc1ccc(C(=C(Cl)c2ccccc2)c2ccccc2)cc1 | – | 27.1 µM (active) |
| O=C(O)c1ccc2c(c1)nc(C(=O)NC1CCN(C3CC3)CC1)n2Cc1cc(-c2ccc(Cl)s2)on1 | inactive | – |
| Cc1c(-c2cccnc2)c2ccccc2n1CCCCC(=O)O | inactive | – |
| O=C(c1ccc(O)cc1O)c1ccc(O)cc1O | – | 25 µM (active) |
| CN(C)c1ccc(N=NS(=O)(=O)O)cc1 | inactive | – |
| Cc1ccc(C(C)(C)C)c(O)c1 | inactive | – |
| COCc1nnc(-c2ccc[n+]([O-])c2)n1-c1c(Cl)c(Cl)cc2[nH]c(=O)c(=O)[nH]c12 | inactive | – |
| COCC(C)OCC(C)OCC(C)O (stereo not given) | inactive | – |
| O=C(OCCOCCOC(=O)c1ccccc1)c1ccccc1 | inactive | – |
| Cc1ccc(N)cc1O | inactive | – |
| CCCCCCCC=O | inactive | – |
| O=C(O)c1cccc(Oc2ccccc2)c1 | inactive | – |
| CCN(CC)CCNc1ccc(CNC=O)c2sc3ccc(OC)cc3c(=O)c12 | inactive | – |
| CC(C)NCC(O)c1ccc(O)c(O)c1 (stereo not given) | inactive | – |
| CN1C(=O)N(c2ccccc2Br)Cc2cnc(Nc3ccc4c(c3)OCC(CO)O4)nc21 (stereo not given) | – | 0.0059 µM (active) |

| Compound | outcome | AC50 |
| --- | --- | --- |
| CCCCCCCCCCCCCC[P+](CCCC)(CCCC)CCCC | – | 5.1 µM (active) |
| CCCCCCCC(=O)O | inactive | – |
| N#CCCCCC#N | inactive | – |
| Cc1cc(NC(=O)C(=O)O)cc(C)c1Oc1ccc(O)c2c1CCC2 | inactive | – |
| S=C(S)NCCNC(=S)S.[Mn+2].[S-]C([S-])=NCCN=C([S-])[S-].[Zn+2] | – | 9.75 µM (active) and 926 nM (active) and 5.66 µM (active) |
| COCCOC[C@H](CC1(C(=O)NC2CCC(C(=O)O)CC2)CCCC1)C(=O)Oc1ccc2c(c1)CCC2 (stereo not given in full) | inactive | – |
| CN(C)C(=O)NC1(c2ccccc2)CCN(CCC[C@]2(c3ccc(Cl)c(Cl)c3)CCCN(C(=O)c3ccccc3)C2)CC1 | inactive | – |
| Cc1cc(CCN2CCN(c3nsc4ccccc34)CC2)cc2c1NC(=O)CC2(C)C | inactive | – |
| O=[N+]([O-])c1ccc(Cl)cc1 | inactive | – |
| CC(C)=CCC/C(C)=C\CO | inactive | – |
| COCC(C)OCC(C)O (stereo not given) | inactive | – |
| COc1ccc2sc(C(=O)Nc3nnn[nH]3)c(OC(C)C)c2c1 | inactive | – |
| O=C(NO)C1(NS(=O)(=O)c2ccc(Oc3ccc(F)cc3)cc2)CCOCC1 | inactive | – |
| CNC(=O)[C@H]1O[C@@H](n2cnc3c(NCc4cc(Cl)ccc4OCc4cc(C)no4)ncnc32)[C@H](O)[C@@H]1N | inactive | – |
| O=C(O)c1cc(N=Nc2ccc(S(=O)(=O)Nc3ccccn3)cc2)ccc1O | inactive | – |
| CCCCCCCCCC(=O)O | inactive | – |
| CC(C)(O)c1ccc(CNC(=O)c2cccnc2Oc2ccc(F)cc2)cc1 | inactive | – |
| CCCCC(CC)COC(=O)CCCCC(=O)OCc1ccccc1 (stereo not given) | inactive | – |
| Clc1nc(Cl)c(Cl)c(Cl)c1Cl | inactive | – |
| O=C(c1ccc(OCCN2CCCCC2)cc1)c1c(-c2ccc(O)cc2)sc2cc(O)ccc12 | – | 36.2 µM (active) |
